Source: PubChem (Broad Institute)
Sampled rows, rich in hits. Any-hit rate of the full collection: about 6.8%.
Pf Dd2 growth – inhibitors of Plasmodium falciparum Dd2 growth; P. falciparum Dd2 growth, SYBR Green, 72 h; hits give low values; activity change, % at 10 µM; actives 2.3% (n = 94,000); AID 1159554; in the data active means activity change below about -80%; inconclusive means no clear call, values can overlap the other calls
C diff growth – inhibitors of Clostridium difficile growth; growth activity, negative = inhibition, % at 16 µg/mL (by protocol); actives 0.25% (n = 86,000); Clostridium difficile clinical isolate growth, OD600, 24 h; hits give low values;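 active means mean growth activity at or below -80% and every replicate also at or below -80%; inconclusive means mean at or below -80% but some replicate above -80%; inactive means mean growth activity above -80%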
T cruzi growth-1 – blocks T. cruzi growth in NIH3T3 culture | T. cruzi beta-gal in NIH3T3, GalScreen luminescence, 90 h | inhibition, % at 8.34 µM | actives 5.9% (n = 77,000);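 active means mean inhibition above about 93%, with at least 55% of replicates each passing it, limit read from the data, passing the limit was not always enough; inconclusive means only one of those two conditions holds; inactive means neither condition holds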
T cruzi growth-2 – inhibitors of T. cruzi proliferation; T. cruzi beta-gal in NIH3T3, GalScreen luminescence, 90 h; actives 72% (n = 5,600); shares compounds with T cruzi growth-1; inhibition, % at 8.35 µM; AID 651739;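 active means mean replicate inhibition above about 95% and at least 55% of replicates individually reaching it, limit read from the data; inconclusive means only one of the two criteria is met; inactive means neither criterion is met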
T cruzi growth-3 – inhibitors of T. cruzi proliferation | inhibition, % at 2.09 µM | shares compounds with T cruzi growth-1 | AID 651740 | actives 21% (n = 5,600) | T. cruzi beta-gal in NIH3T3, GalScreen luminescence, 90 h;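 active means mean inhibition above about 95%, with at least 55% of replicates also reaching it, limit read from the data; inconclusive means meets just one of the two conditions; inactive means meets neither condition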
3T3 cytotox – NIH/3T3 (mouse) viability loss; shares compounds with T cruzi growth-1; NIH/3T3 viability, CellTiter-Glo ATP luminescence, 90 h; actives 14% (n = 5,600); cytotoxicity (signal decrease), % at 8.35 µM;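 active means mean signal decrease across replicates above about 35% based on untreated-well scatter, with enough replicates individually passing, limit read from the data; inconclusive means no rule stated though some were filed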
NIH3T3 tox 2 – NIH/3T3 (mouse) viability loss; shares compounds with T cruzi growth-1; NIH/3T3 viability, CellTiter-Glo ATP luminescence, 90 h; inhibition, % at 24.9 µM; actives 56% (n = 5,600); AID 651744;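 active means mean loss of cell viability signal at or above a set limit, and enough replicates individually reaching it; inconclusive means meets only the mean limit or only the replicate share; inactive means meets neither condition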
A number is an active result; 0 = inactive; ? = inconclusive; - = no result shown.

SMILES | Pf Dd2 growth | C diff growth | T cruzi growth-1 | T cruzi growth-2 | T cruzi growth-3 | 3T3 cytotox | NIH3T3 tox 2
C[C@H](CO)N1C[C@H](C)[C@@H](CN(C)C(=O)Nc2cccc3ccccc23)OCCCC[C@H](C)Oc2ccc(NC(=O)CCC(F)(F)F)cc2C1=O | 0 | 0 | 0 | - | - | - | -
C[C@@H]1CN([C@H](C)CO)C(=O)c2cc(NS(=O)(=O)c3ccc(Cl)cc3)ccc2O[C@@H]1CN(C)Cc1ccc(C(F)(F)F)cc1 | 0 | 0 | 128 | ? | 0 | 94 | 103
C[C@@H]1CN([C@@H](C)CO)S(=O)(=O)c2ccc(C#CCN(C)C)cc2O[C@H]1CN(C)C(=O)c1ccccc1F | 0 | 0 | 100.8 | 108.7 | 0 | 0 | 0
O=C(C[C@H]1C[C@H]2c3cc(NC(=O)Nc4ccc(F)cc4)ccc3O[C@H]2[C@H](CO)O1)NC1CCCC1 | 0 | - | 0 | - | - | - | -
COc1ccc2c3c(n(C)c2c1)[C@H](CO)N(CC1CCCCC1)CC31CN(C(C)=O)C1 | 0 | 0 | - | - | - | - | -
CNC[C@H]1Oc2cc(C#Cc3ccccn3)ccc2S(=O)(=O)N([C@@H](C)CO)C[C@@H]1C | 0 | 0 | 101 | 111 | 0 | 0 | 0
COc1cccc(C#Cc2ccc3c(c2)O[C@@H](CN(C)S(=O)(=O)c2ccccc2F)[C@@H](C)CN([C@@H](C)CO)S3(=O)=O)c1 | 0 | 0 | ? | 102 | 0 | 0 | 0
CC(=O)N(C)C[C@H]1Oc2ncc(-c3ccc(C)cc3)cc2C(=O)N([C@@H](C)CO)C[C@@H]1C | 0 | 0 | 0 | - | - | - | -
N#C[C@@H]1[C@H](c2ccc(C#CC3CCCCC3)cc2)[C@H](CO)N1S(=O)(=O)c1ccccc1 | 0 | 0 | 0 | - | - | - | -
C[C@H](CO)N1C[C@H](C)[C@H](CN(C)CC2CCCCC2)OCCCC[C@H](C)Oc2ccc(NC(=O)c3ccccc3)cc2C1=O | 0 | 0 | 0 | - | - | - | -
C[C@@H]1CN([C@H](C)CO)C(=O)c2cc(NC(=O)c3ccncc3)ccc2O[C@H]1CN(C)C(=O)NC1CCCCC1 | 0 | 0 | - | - | - | - | -
CCCNC(=O)N1[C@@H](C#N)[C@@H](c2ccc(C3=CCCCC3)cc2)[C@@H]1CO | 0 | 0 | 0 | - | - | - | -
CC(=O)NC[C@H]1[C@H](c2ccccc2)[C@H](CO)N1C(=O)Cc1ccncc1 | 0 | 0 | 0 | - | - | - | -
C[C@H](CO)N1C[C@H](C)[C@@H](CN(C)C)OCCCC[C@H](C)Oc2ccc(NC(=O)Nc3ccc(C(F)(F)F)cc3)cc2C1=O | 0 | 0 | 0 | - | - | - | -
C[C@@H]1CCCCO[C@H](CN(C)C(=O)Nc2ccc(C(F)(F)F)cc2)[C@H](C)CN([C@@H](C)CO)C(=O)c2cc(NC(=O)Nc3cccc4ccccc34)ccc2O1 | 0 | 0 | 0 | - | - | - | -
CN1CCN(C(=O)C[C@@H]2C=C[C@H](NC(=O)Nc3ccccc3F)[C@H](CO)O2)CC1 | 0 | - | 0 | - | - | - | -
COc1cccc(NC(=O)N[C@@H]2C=C[C@H](CC(=O)Nc3ccccc3)O[C@@H]2CO)c1 | 0 | 0 | - | - | - | - | -
O=C(C[C@@H]1CC[C@H]2[C@@H](COC[C@H](O)CN2Cc2cccc(C(F)(F)F)c2)O1)NCc1ccc(Cl)cc1 | 0 | 0 | 125 | 110 | 0 | 0 | 28
C[C@@H]1CCCCO[C@H](CN(C)CC2CCCCC2)[C@@H](C)CN([C@H](C)CO)C(=O)c2cc(NC(=O)CCCN(C)C)ccc2O1 | 0 | 0 | 0 | - | - | - | -
CCCN1[C@@H]2c3ccc(-c4ccccc4F)c(=O)n3C[C@@H]2[C@@H](CO)[C@@H]1C(=O)NCC | 0 | 0 | 98.4 | 0 | 0 | 0 | 0
C[C@@H]1CN([C@H](C)CO)C(=O)c2ccccc2-c2ccccc2CO[C@@H]1CN(C)Cc1ccccc1 | 0 | - | 0 | - | - | - | -
COc1ccc(S(=O)(=O)Nc2ccc3c(c2)C(=O)N([C@@H](C)CO)C[C@@H](C)[C@@H](CN(C)C(=O)Nc2ccccc2)OCCCC[C@H](C)O3)cc1 | 0 | 0 | 0 | - | - | - | -
Cc1ccccc1-c1ccc([C@@H]2[C@H](CO)N3CCCCN(C(=O)Nc4ccccc4)C[C@@H]23)cc1 | 0 | 0 | 0 | - | - | - | -
O=C(C[C@H]1C[C@H]2c3cc(NC(=O)NC4CCCC4)ccc3O[C@H]2[C@@H](CO)O1)NC1CCCCC1 | 0 | 0 | 0 | - | - | - | -
CCNC(=O)[C@@H]1[C@@H](CO)[C@@H]2Cn3c(ccc(-c4ccccc4)c3=O)[C@@H]2N1Cc1ccc2c(c1)OCO2 | 0 | 0 | 101.9 | 100.8 | 0 | 0 | 0
C[C@@H]1CN([C@H](C)CO)S(=O)(=O)c2ccc(C#CCN(C)C)cc2O[C@H]1CN(C)Cc1ccncc1 | 0 | 0 | 101.2 | 107.4 | 105.1 | 45.4 | 57.8
